In PubChem BioAssay (Tox21):
Records with an inconclusive call do not appear. Calls of active or inactive are those of the source. Unless noted, the call rests on the fitted dose curve; in most records, active means well fitted curve in the direction sought with a large enough effect in the repeat runs; inconclusive means weak or mixed curves; inactive means no such curve, though single readings can be large; an effect the other way counts as inactive or inconclusive.

Columns and labels:
[1] = qHTS assay to identify small molecule antagonists of the glucocorticoid receptor (GR) signaling pathway - cell viability counter screen (AID 720693); further: nearly all actives have a fitted effect of over 55% in size
[2] = qHTS assay for identifying genotoxic compounds that show differential cytotoxicity against isogenic chicken DT40 cell lines with known DNA damage response pathways - wild type cell line (AID 743012); further: nearly all actives have a fitted effect of over 60% in size
Summary of the method: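 Endpoint: CellTiter-Glo luminescence, 30 min RT. Cells: wild type DT40, 300/well. Exposure: compounds in DMSO, 40 h, 37 C/5% CO2, after ~0.5 h pre-incubation.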

[3] = qHTS assay for identifying genotoxic compounds that show differential cytotoxicity against isogenic chicken DT40 cell lines with known DNA damage response pathways - Rev3 mutant cell line (AID 743014); further: nearly all actives have a fitted effect of over 55% in size
[4] = qHTS assay for identifying genotoxic compounds that show differential cytotoxicity against isogenic chicken DT40 cell lines with known DNA damage response pathways - Rad54/Ku70 mutant cell line (AID 743015); further: nearly all actives have a fitted effect of over 60% in size
[5] = qHTS assay to identify small molecule antagonists of the androgen receptor (AR) signaling pathway - cell viability counter screen (AID 743033; further: nearly all actives have a fitted effect of over 45% in size)
[6] = qHTS assay to identify small molecule antagonists of the androgen receptor (AR) signaling pathway using the MDA cell line - cell viability counter screen (AID 743041; further: nearly all actives have a fitted effect of over 45% in size)
Summary of the method: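 qHTS viability read-out; MDA-kb2 AR-luc; R1881-stimulated; 16 h exposure at 37C, 0% CO2; CellTiter-Fluor, 30 min; fluorescence intensity.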

[7] = qHTS assay to identify small molecule antagonists of the thyroid receptor (TR) signaling pathway (AID 743065); further: series mostly up to about 70 µM; nearly all actives have a fitted effect of over 55% in size
Summary of the method: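 GH3.TRE-Luc rat pituitary cells carrying two TR response elements driving luciferase were plated for 4 h, given compound plus 1 nM T3 (final), and incubated 23.5 h at 37 C. ONE-Glo luminescence measured reporter inhibition; CellTiter-Fluor fluorescence tracked cytotoxicity.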

[8] = tested on: thyroid hormone receptor (rat, GH3 cells); assay: qHTS assay to identify small molecule agonists of the thyroid receptor (TR) signaling pathway (AID 743066; calls by dose curve)
[9] = target: Estrogen receptor (Homo sapiens) (UniProt P03372); assay: qHTS assay to identify small molecule antagonists of the estrogen receptor alpha (ER-alpha) signaling pathway (AID 743069; active means well fitted curve in the direction sought with a large enough effect in the signal ratio in the repeat runs, not every such curve was filed as active; the % refers to the signal ratio)
Summary of the method: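 Screening used a UAS-driven beta-lactamase reporter integrated into HEK293 cells expressing ER-alpha, stimulated with 17beta-estradiol alongside test compounds over 18 hr at 37C; signal came from LiveBLAzer B/G FRET fluorescence.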

[10] = qHTS assay to identify small molecule antagonists of the estrogen receptor alpha (ER-alpha) signaling pathway - cell viability counter screen (AID 743074; calls by dose curve; further: nearly all actives have a fitted effect of over 45% in size)
[11] = target: Estrogen receptor (Homo sapiens) (UniProt P03372); assay: qHTS assay to identify small molecule agonists of the estrogen receptor alpha (ER-alpha) signaling pathway (AID 743075; calls by dose curve)
[12] = target: Estrogen receptor (Homo sapiens) (UniProt P03372); assay: qHTS assay to identify small molecule agonists of the estrogen receptor alpha (ER-alpha) signaling pathway using the BG1 cell line (AID 743079); further: nearly all actives have a fitted effect of over 20% in size
[13] = qHTS assay to identify small molecule antagonists of the estrogen receptor alpha (ER-alpha) signaling pathway using the BG1 cell line (AID 743080; calls by dose curve;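 further: BG1 cells stimulated with 17beta-estradiol alongside compound; series mostly up to about 70 µM; nearly all actives have a fitted effect of over 25% in size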)
Summary of the method: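 Quantitative HTS on the Tox21 10K library: BG1 cells with endogenous ER-alpha and ERE-luciferase reporter, 17beta-estradiol stimulation, 21.5 h compound exposure, luminescence endpoint with parallel fluorescence cytotoxicity counter-read.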

[14] = qHTS assay to identify small molecule antagonists of the estrogen receptor alpha (ER-alpha) signaling pathway using the BG1 cell line - cell viability counter screen (AID 743081);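 further: compound given together with 17beta-estradiol as the ER stimulus; series mostly up to about 70 µM; nearly all actives have a fitted effect of over 45% in size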
Aromatase (Homo sapiens) = Aromatase (Homo sapiens) (UniProt P11511); assay: qHTS assay to identify aromatase inhibitors (AID 743083); further: series mostly up to about 70 µM; nearly all actives have a fitted effect of over 55% in size
[15] = target: Androgen receptor (Homo sapiens) (UniProt P10275); assay: qHTS assay to identify small molecule antagonists of the androgen receptor (AR) signaling pathway (AID 743035; active means well fitted inhibition curve with a large enough effect in the signal ratio in the repeat runs, not every such curve was filed as active; the % refers to the signal ratio)
Summary of the method: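 R1881 agonist challenge of a HEK293 UAS-beta-lactamase AR reporter line in the presence of compound (16 h, 37C); signal taken as FRET fluorescence after 2 h with LiveBLAzer B/G substrate at room temperature.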

[16] = target: Androgen receptor (Homo sapiens) (UniProt P10275); assay: qHTS assay to identify small molecule agonists of the androgen receptor (AR) signaling pathway (AID 743036; active means well fitted activation curve with a large enough effect in the signal ratio in the repeat runs, with a control signal flat, not every such curve was filed as active; the % refers to the signal ratio)
Summary of the method: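 Screening used 2,000 AR-bla HEK293 cells per well, treated 16 h at 37C with test compounds in DMSO alongside positive and DMSO-only controls; beta-lactamase activity was then read by LiveBLAzer B/G FRET fluorescence after 2 h at room temperature.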

[17] = target: Androgen receptor (Homo sapiens) (UniProt P10275); assay: qHTS assay to identify small molecule agonists of the androgen receptor (AR) signaling pathway using the MDA cell line (AID 743040; further: nearly all actives have a fitted effect of over 20% in size)
Summary of the method: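 Agonist activity is measured as luciferase luminescence in human MDA-kb2 cells whose MMTV reporter responds to both AR and GR. Compounds in DMSO incubate 16 h at 37C, 0% CO2, and ONE-Glo is read after 30 min.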

[18] = target: Androgen receptor (Homo sapiens) (UniProt P10275); assay: qHTS assay to identify small molecule antagonists of the androgen receptor (AR) signaling pathway using the MDA cell line (AID 743042; further: nearly all actives have a fitted effect of over 55% in size)
Summary of the method: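 MDA-kb2 cells (human breast carcinoma, stably carrying an MMTV-luciferase reporter responsive to AR and GR) were plated at 3,000 cells/well and preincubated 5 hr at 37C, then given compound plus R1881 agonist for 16 h. ONE-Glo luminescence was read.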

[19] = qHTS assay to identify small molecule antagonists of the thyroid receptor (TR) signaling pathway - cell viability counter screen (AID 743064); further: nearly all actives have a fitted effect of over 50% in size
Summary of the method: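 Viability of T3-stimulated (1 nM final) GH3.TRE-Luc cells is measured by CellTiter-Fluor fluorescence after 23.5 h compound exposure at 37 °C plus 30 min reagent incubation.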

Measured: Potency

Estrogen receptor (Homo sapiens), sequence (P03372 whole entry, looked up): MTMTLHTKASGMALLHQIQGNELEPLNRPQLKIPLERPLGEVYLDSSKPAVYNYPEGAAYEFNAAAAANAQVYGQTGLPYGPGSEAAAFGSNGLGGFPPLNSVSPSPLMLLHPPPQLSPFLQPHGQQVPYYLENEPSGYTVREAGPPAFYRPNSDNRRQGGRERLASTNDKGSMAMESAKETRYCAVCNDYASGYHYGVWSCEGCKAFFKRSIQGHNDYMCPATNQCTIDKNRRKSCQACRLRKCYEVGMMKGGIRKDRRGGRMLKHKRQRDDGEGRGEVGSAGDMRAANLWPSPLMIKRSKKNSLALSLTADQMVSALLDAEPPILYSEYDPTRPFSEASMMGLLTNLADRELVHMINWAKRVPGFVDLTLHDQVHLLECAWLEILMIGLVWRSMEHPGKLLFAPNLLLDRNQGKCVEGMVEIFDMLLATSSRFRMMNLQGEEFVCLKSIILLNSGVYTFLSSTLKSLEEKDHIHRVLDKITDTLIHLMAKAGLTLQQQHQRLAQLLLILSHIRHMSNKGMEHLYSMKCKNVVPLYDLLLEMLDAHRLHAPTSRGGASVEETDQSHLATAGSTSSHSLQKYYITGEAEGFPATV
Aromatase (Homo sapiens), sequence (P11511 whole entry, looked up): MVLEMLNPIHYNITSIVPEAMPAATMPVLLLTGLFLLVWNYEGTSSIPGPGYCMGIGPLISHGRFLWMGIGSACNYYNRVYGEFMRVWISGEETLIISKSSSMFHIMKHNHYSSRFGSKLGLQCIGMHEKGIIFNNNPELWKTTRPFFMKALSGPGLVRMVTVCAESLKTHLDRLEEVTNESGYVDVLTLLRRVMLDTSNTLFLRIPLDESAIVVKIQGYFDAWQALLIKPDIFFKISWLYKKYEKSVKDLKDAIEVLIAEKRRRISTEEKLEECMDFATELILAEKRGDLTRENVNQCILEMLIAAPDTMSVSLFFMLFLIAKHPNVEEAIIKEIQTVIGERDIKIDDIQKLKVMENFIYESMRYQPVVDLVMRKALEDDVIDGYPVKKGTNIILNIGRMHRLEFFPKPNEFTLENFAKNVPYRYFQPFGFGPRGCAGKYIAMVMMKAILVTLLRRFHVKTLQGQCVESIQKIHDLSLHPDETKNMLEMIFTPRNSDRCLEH
Androgen receptor (Homo sapiens), sequence (P10275 whole entry, looked up): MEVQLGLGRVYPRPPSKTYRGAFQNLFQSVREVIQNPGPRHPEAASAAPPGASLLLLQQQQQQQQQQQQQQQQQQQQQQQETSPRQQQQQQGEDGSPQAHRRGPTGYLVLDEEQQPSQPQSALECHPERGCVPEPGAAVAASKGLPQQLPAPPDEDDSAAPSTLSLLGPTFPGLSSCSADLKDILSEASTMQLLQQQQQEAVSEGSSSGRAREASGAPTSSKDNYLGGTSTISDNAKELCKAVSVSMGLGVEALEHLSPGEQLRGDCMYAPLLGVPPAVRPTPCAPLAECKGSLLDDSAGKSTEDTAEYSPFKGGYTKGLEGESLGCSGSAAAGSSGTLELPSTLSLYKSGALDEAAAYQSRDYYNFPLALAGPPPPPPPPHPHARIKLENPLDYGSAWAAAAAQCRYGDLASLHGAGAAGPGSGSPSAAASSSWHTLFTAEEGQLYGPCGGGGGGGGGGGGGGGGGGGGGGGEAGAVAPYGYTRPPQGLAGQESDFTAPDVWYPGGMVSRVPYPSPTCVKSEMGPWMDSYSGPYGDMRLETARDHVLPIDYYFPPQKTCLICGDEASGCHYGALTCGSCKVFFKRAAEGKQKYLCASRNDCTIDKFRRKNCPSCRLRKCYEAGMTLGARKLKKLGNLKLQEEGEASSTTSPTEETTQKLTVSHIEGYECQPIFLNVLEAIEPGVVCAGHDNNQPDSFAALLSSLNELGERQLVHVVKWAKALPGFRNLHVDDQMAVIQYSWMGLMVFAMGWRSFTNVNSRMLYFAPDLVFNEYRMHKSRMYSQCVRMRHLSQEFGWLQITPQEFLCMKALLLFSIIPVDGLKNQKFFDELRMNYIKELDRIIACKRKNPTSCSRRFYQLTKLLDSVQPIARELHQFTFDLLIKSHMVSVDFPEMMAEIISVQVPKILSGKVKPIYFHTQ

Cc1ccc(O)c([N+](=O)[O-])c1
not listed: [15] | [16] | [17] | [18] | [19]
inactive: all other assays above

COc1cc(OC)cc(OC)c1
not listed: [4] | [9]
inactive: all other assays above

CCCCCC(CC)OC(=O)CCCOc1ccc(Cl)cc1Cl (configuration not stated)
inactive: [1] | [2] | [3] | [4] | [5] | [6] | [7] | [8] | [10] | [14] | Aromatase (Homo sapiens)

Cc1ccc(S(=O)(=O)NC(=O)NN2CC3CCCC3C2)cc1 (configuration not stated)
not listed: [15] | [16] | [17] | [18] | [19]
inactive: all other assays above

Cc1ccc(N)nc1
not listed: [4] | [19]
inactive: all other assays above

CCCCN1C(=O)c2ccccc2C1=O
not listed: [7] | [8] | [13] | [15] | [16] | [17] | [18]
inactive: all other assays above

CCCCCCCCS(=O)(=O)O
inactive: [1] | [2] | [3] | [4] | [5] | [6] | [7] | [8] | [10] | [14] | Aromatase (Homo sapiens)

O=CN1CCCCC1
not listed: [7] | [8] | [9] | [13] | [15] | [16] | [17] | [18]
inactive: all other assays above

CCC(=O)OCCOc1ccccc1
not listed: [9] | [15] | [16] | [17] | [18] | [19]
inactive: all other assays above

C=CC(C)(CCC=C(C)C)OC(=O)C(C)C (configuration not stated)
not listed: [15] | [16] | [17] | [18] | [19]
inactive: all other assays above
